# High-throughput results deposited in PubChem by National Center for Advancing Translational Sciences (NCATS).
# A selection: hits, their analogues and other compounds. The true share with any hit is near 0.8%.
# TRPML1 agonist – qHTS for Agonists of the Human Mucolipin Transient Receptor Potential 1 (TRPML1). TRPML1-expressing cells, Ca2+ dye fluorescence, FDSS. activation, % (test concentration not listed). 0.12% of 410,000 active; in the data active = activation above about 50%; inconclusive = mostly about 30% to 49%; also: 0% is about no effect
#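 Kinetic FDSS Ca2+ read in Tet-induced TRPML1-DL cells (ABD Ca8 dye plus quencher, 45-90 min RT loading): baseline, then compound, then 110 s agonist window; EC80 agonist 54-4 at 4uM final added afterwards for a 110 s antagonist window.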
# TRPML1 blocker – qHTS for Inhibitors of the Human Mucolipin Transient Receptor Potential 1 (TRPML1). Mucolipin-1 (Homo sapiens), Q9GZU1. TRPML1-inducible cells, Ca2+ dye fluorescence, FDSS; active compounds read low; inhibition of EC80 agonist-evoked calcium signal. activity change, negative = inhibition, % (concentration not given with the values). 0.02% of 390,000 active; in the data active = activity change below about -50%; inconclusive = between about -30% and that limit;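 also: stimulus is agonist 54-4 at its EC80 concentration; % is scaled to controls: 0 for no effect and ±100 for the full control effect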
#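 Calcium fluorescence in TRPML1-DL cells induced overnight with Tet: a 110 s read after compound pin addition, then a 110 s antagonist read after challenge with 54-4 at 4 uM final (EC80).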
# TRHR enhancer – qHTS for Small Molecule Agonists and Allosteric Enhancers of Human TRH Receptor: Primary Screen for Enhancers; Thyrotropin-releasing hormone receptor (Homo sapiens), P34981; TRHR cells, fluo-8 calcium fluorescence, EC20 TRH enhancement; enhancement, % at 2 µM; 0.66% of 360,000 active; AID 493056, 2011; in the data active = enhancement above about 30%; also: 0% is about no effect
# Target sequence (P34981 whole entry, looked up): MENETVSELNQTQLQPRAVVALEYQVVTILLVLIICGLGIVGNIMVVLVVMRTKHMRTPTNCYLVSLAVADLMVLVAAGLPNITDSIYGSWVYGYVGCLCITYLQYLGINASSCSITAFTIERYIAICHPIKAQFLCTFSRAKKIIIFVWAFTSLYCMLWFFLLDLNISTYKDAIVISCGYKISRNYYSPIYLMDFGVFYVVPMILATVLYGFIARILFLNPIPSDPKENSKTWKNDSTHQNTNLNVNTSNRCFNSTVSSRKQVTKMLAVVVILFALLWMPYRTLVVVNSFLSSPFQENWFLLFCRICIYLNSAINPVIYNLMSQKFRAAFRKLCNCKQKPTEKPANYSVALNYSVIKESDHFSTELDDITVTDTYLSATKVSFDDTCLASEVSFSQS
#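 TRHR-expressing cells loaded with fluo-8 calcium dye were read kinetically (ex 480/em 530) during compound addition, then stimulated with an EC20 of TRH (10 nM final). Enhancement of the Gq-mediated intracellular calcium response was scored.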
# TRHR ag – qHTS for Small Molecule Agonists and Allosteric Enhancers of Human TRH Receptor: Primary Screen for Agonists; Thyrotropin-releasing hormone receptor (Homo sapiens), P34981; TRHR cells, calcium flux fluo-8, FDSS agonist mode; activation, % at 2 µM; 0.18% of 360,000 active; in the data active = activation above about 30%; also: 0% is about no effect
#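 Agonist-mode FDSS calcium read (Ex 480/Em 530, 1 s cycles) in 1536-well TRHR cells with fluo-8 dye, after 10-cycle baseline and 23 nL compound addition; TRH at EC20 (10 nM final) added afterwards for the enhancer phase.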
# GRP78 ERSR act – qHTS for Inducers of the Endoplasmic Reticulum Stress Response (ERSR) in Human Glioma: qHTS | AID 602332, 2012 | 0.02% of 420,000 active | Potency, µM, inactives show top-dose activation, usual class: activators | U87-MG GRP78 promoter luciferase reporter, 16 h; active = well fitted activation curve with a large enough effect; inconclusive = small, poorly fitted or top-dose-only effect; inactive = no such curve, though single readings can be large or run the other way; also: potency is read from the fitted curve at half-maximal effect; series mostly up to about 76 µM; % of control where 0% means no effect; nearly all actives have a fitted effect of over 35% in size
#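 Stably transfected U87-MG glioma cells carrying a GRP78-based luciferase sensor; 16 h compound incubation. Luminescence end-point read 10 min after Bright-Glo addition at room temperature.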
# The depositor's hits bear a star; ? = inconclusive; . = not tested or not shown; ! = a repeat was not active.
SMILES,TRPML1 agonist,TRPML1 blocker,TRHR enhancer,TRHR ag,GRP78 ERSR act
CCOc1ccc(NC(=O)c2c(O)[nH]c(=O)[nH]c2=O)cc1,-1,14,.,.,3%
CC1(C)CSC(=NCc2ccccc2)N1,91*,8,-17,77*,14%
Oc1ccc2c3c1O[C@H]1[C@@H](O)C=CC4[C@@H](C2)NCC[C@@]341 (some centres not stated),.,.,.,.,-2%
CSc1ccccc1C(=O)C1CCCN(Cc2ccncc2)C1 (configuration not stated),0,-9,40*,-1,-1%
CC(C(=O)N1CCC2(CC1)OCCO2)C1Sc2ccccc2NC1=O (configuration not stated),0,-2,35*,0,-4%
COc1cc2c(cc1OC)CN(c1ccc([N+](=O)[O-])c(C(F)(F)F)c1)CC2,1,-4,37*,0,18%
COc1cc2nc(N(C)C)c(CNCCc3c[nH]c4ccccc34)cc2c(OC)c1OC,.,.,.,.,-3%
COc1ccc(OC)c(NP(=O)(Oc2ccc(Cl)cc2)Oc2ccc(Cl)cc2)c1,0,-2,9,0,-3%
Cc1nc2ccccc2c(=O)n1-c1ccc(C(=O)O)cc1,0,7,31*,0,-3%
CN1/C(=C\C=C2C(=O)NC(=O)NC2=O)C(C)(C)c2ccccc21,81*,-10,0,101*,-4%
CNc1ccc2oc(C[C@H]3O[C@@]4(CC[C@H]3C)O[C@H]([C@H](C)C(=O)c3ccc[nH]3)[C@H](C)C[C@H]4C)nc2c1C(=O)O,18,-4,-17,123*,?
CN[C@H]1C[C@@H](N)[C@H](O)[C@@H](O[C@@H]2O[C@H](CO)[C@H](O)[C@@H]3O[C@]4(O[C@@H]23)O[C@H]([C@@H](N)CO)[C@H](O)[C@@H](O)[C@H]4O)[C@@H]1O,.,.,.,.,-7%
CN1CC[C@]23c4c5ccc(O)c4OC2C(O)CCC3[C@H]1C5 (some centres not stated),.,.,.,.,-1%
N#C/C(=C/c1ccc(O)c(O)c1)C(N)=S,.,.,.,.,-3%
CCOC(=O)c1ccc(NC(=O)c2c(O)[nH]c(=O)[nH]c2=O)cc1,0,-2,13,73*,1%
C[C@]12CCC3C(CCC4=CC(=O)CC[C@@H]43)C1CCC2O (some centres not stated),.,.,.,.,-3%
C[n+]1c2cc(N)ccc2cc2ccc(N)cc21,104*,?,.,.,?
Nc1ccc2ccccc2c1,1,14,.,.,-3%
CC(C)(C)c1ccc(O)c(N=Cc2c(O)ccc3ccccc23)c1,14,5,1,63*,-3%
COc1ccccc1CN1CCCC(C(=O)c2ccccc2SC)C1 (configuration not stated),-2,1,-6,0,-6%
CCC1CC2CC3c4[nH]c5ccc(OC)cc5c4CCN(C2)C13 (configuration not stated),.,.,.,.,-5%
COc1ccc(OC)c(NP(=O)(Oc2ccccc2)Oc2ccccc2)c1,3,22,30*,0,-3%
Clc1ccccc1NC1=NCCCS1,0,1,35*,0,-1%
Cc1ccc2c(Cl)cc(Cl)c(O)c2n1,0,8,.,.,28µM*!
COC(=O)c1cc(C(O)(C(=O)OC)C(F)(F)F)c(/N=C/N(C)C)s1 (configuration not stated),0,-9,39*,0,-5%
CN(C)C(=O)Oc1c(Cl)cc(Cl)c2cccnc12,1,18,-6,-2,-3%
N#C/C(=C\c1ccc(O)c(O)c1)C(=O)NCCCNC(=O)/C(C#N)=C/c1ccc(O)c(O)c1,.,.,.,.,37µM*
Cc1ccc(-n2c(O)c(C=NC3CCCC3)c(=O)[nH]c2=O)c(C)c1,1,9,41*,0,1%
CCC(C(=O)N1CCC2(CC1)OCCO2)c1ccccc1 (configuration not stated),0,32,3,2,1%
